# The list is not random: actives were taken first. Their share in the collection is about 0.5%.
# E coli growth-1: E. coli growth inhibition, primary screen, OD600. Escherichia coli growth, 23 h; stronger effect = lower value. OD600 absorbance (test concentration not listed). 0.21% of 330,000 active. AID 1053175, 2014;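 active = OD600 absorbance below the run mean of sample wells minus 3.6 SD, in any replicate, cut at about 0.56 in these data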
# AddAB inh: growth inhibition of E. coli expressing H. pylori AddAB, primary screen, AddAB inhibitor project, absorbance. 0.29% of 330,000 active. inhibition, % at 11.9 µM. AID 435030, 2010; in the data active = inhibition above about 12%;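 note: 0% = vehicle wells of infected cells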
# E coli growth-2: E. coli V3065 growth inhibition, primary screen, counter-screen for AddAB inhibitor project, absorbance, OD600. 18 h. inhibition, % at 11.9 µM. 0.27% of 330,000 active. AID 449728, 2010;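 active = inhibition above the campaign's mean inhibition across all tested compounds plus 3 SD, cut at about 9.9% in these data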;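 note: uninfected addAB+ strain grown without phage in ampicillin broth; 0% = DMSO wells and 100% = ciprofloxacin 0.95 µg/ml wells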
# phage Ecoli inh: growth loss of phage-infected E. coli, primary screen, RecBCD inhibitor project, absorbance, with phage, HTS | 0.26% of 360,000 active | inhibition, % at 11.9 µM; in the data active = inhibition above about 11%
# Tat transport: E. coli Tat export inhibitors, primary screen, MC4100, TorA-mCherry reporter, fluorescence, single point; inhibition, % at 10 µM; 0.036% of 340,000 active; AID 488895, 2010;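 active = mean replicate inhibition at least 50% and at least half of replicates individually reaching 50%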;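 note: exported cargo escapes ClpAP degradation while cytoplasmic cargo is degraded and loses fluorescence; 0% = median of neutral control wells and 100% = median of NaSCN control wells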
# RecBCD conf: growth loss of phage-infected RecBCD+ E. coli, confirmation, RecBCD inhibitor project, absorbance, E. coli V66, T4 gene 2 phage; shares compounds with phage Ecoli inh; E. coli V66 + T4 2- phage, growth OD; inhibition, % at 11.9 µM; 45% of 890 active;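 active = mean inhibition over triplicates exceeding the hit threshold derived in the original primary screen, cut at about 11% in these data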
# Ecoli viability: E. coli viability inhibition, counter-screen for RecBCD inhibitor project, absorbance, high throughput; absorbance (OD) growth; AID 651983, 2013; shares compounds with phage Ecoli inh; 29% of 890 active; inhibition, % at 11.9 µM; in the data active = inhibition above about 20%;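 note: E. coli strain V66 grown with compound alone and no phage infection; 0% = bacteria with DMSO vehicle only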
# AddAB counter: growth loss of phage-infected AddAB-carrying E. coli, confirmation, counter-screen for RecBCD inhibitor project, absorbance, E. coli V3065, T4 phage | AID 651984, 2013 | E. coli expressing H. pylori AddAB + T4 phage, OD growth; gene 2 mutant T4, recBCD-deleted host | shares compounds with phage Ecoli inh | inhibition, % at 11.9 µM | 45% of 890 active;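 active = mean inhibition above the solvent-only control wells' mean plus 3 SD, cut at about 22% in these data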;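 note: higher means less bacterial growth from phage killing when AddAB is blocked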
# An asterisk follows results filed as active; x = no result given.
SMILES,E coli growth-1,AddAB inh,E coli growth-2,phage Ecoli inh,Tat transport,RecBCD conf,Ecoli viability,AddAB counter
COc1cccc(N=Nc2ccc(O)c3ncccc23)c1,x,8,7,13*,-14,5,7,11
Cc1ccc(-c2cnc(C(O)c3cc(F)cc(Cl)c3)[nH]2)cc1 (configuration not stated),x,x,x,12*,x,7,10,6
CCCOc1ccc(CNC(=O)c2ccc3nc(N4CCOCC4)sc3c2)cc1,0.75,-1,-1,25*,-12,-1,0,4
COc1ccc(/C=C/C(=O)C2CC2)cc1COc1cccc(C)c1C,0.72,2,1,-2,-1,x,x,x
Cn1c(Oc2ccccc2NCc2cc(Br)ccc2O)cc(=O)n(C)c1=O,0.68,1,-3,1,2,x,x,x
CC(=O)c1ccc(NC(=O)Nc2cccc(Cl)c2)cc1,0.51*,6,10,11*,-9,3,3,4
CC(=O)SC1CC(=O)N(c2c(C)cccc2C)C1=O (configuration not stated),0.67,-1,-2,12*,-4,-1,-1,2
CCOc1ccc(CNc2nc3ccccc3n2CCN2CCOCC2)cc1,0.71,-1,0,-4,-1,x,x,x
CCCCCCCCCC[n+]1cccc2c3ccccc3ccc21,0.13*,x,x,12*,-7,2,3,6
c1cc(-c2ccsc2)n2ccnc2c1,x,x,x,11*,x,1,0,12
COc1ccc(CCNC(=O)CC(NC(=O)c2ccccc2Cl)c2ccccc2)cc1 (configuration not stated),0.71,0,-1,2,0,x,x,x
Cc1cc(C)cc(NC(=O)c2ccc([N+](=O)[O-])o2)c1,0.56,x,x,10,-5,x,x,x
O=C(NNC(=O)c1cccc(S(=O)(=O)Nc2ccccc2F)c1)c1ccncc1,x,x,x,-1,x,x,x,x
O=S(=O)(c1ccc(Cl)cc1)N1CCN(Cc2ccc(O)c3ncccc23)CC1,0.7,8,9,17*,1,6,11,14
CCCCn1c(CNC(=O)Cc2ccccc2)nc2ccccc21,0.7,0,-1,100*,-3,-3,-3,3
CCOc1ccc(-c2cc(C(=O)NCc3ccc(F)cc3)[nH]n2)c(C)c1,x,x,x,2,x,x,x,x
Oc1ccc(N=Nc2ccc3c(c2)OCCO3)c2cccnc12,0.73,8,6,15*,2,7,9,8
O=[N+]([O-])c1ccc(N2CCN(Cc3ccccc3)CC2)s1,0.66,0,-1,1,7,x,x,x
O=C(NCc1ccccc1)C1CCN(S(=O)(=O)c2cccc3cccnc23)CC1,0.74,1,-2,2,-1,x,x,x
O=c1[nH]cnc2c1ncn2C1CCC(CO)O1 (configuration not stated),x,x,x,87*,x,74*,90*,98*
COC(=O)C1=C(C)N(Cc2ccccc2C(F)(F)F)C(=NCc2ccccc2)NC1c1ccc(C(F)(F)F)cc1 (configuration not stated),x,x,x,13*,x,1,2,8
CCn1cc(SCC(=O)NCc2ccc3c(c2)OCO3)c2ccccc21,0.7,-1,1,3,-18,x,x,x
CCN(CC)S(=O)(=O)c1cccc(NC(=O)Nc2cccc(C(F)(F)F)c2)c1,0.64,9,7,11*,13,2,4,2
O=C(Nc1ccc(Cl)cn1)c1ccc([N+](=O)[O-])o1,0.5,x,x,18*,-28,7,8,96*
Cc1cc(=O)[nH]c(N=N/C(=N/Nc2ccccc2C)c2ccccc2)n1,x,1,3,5,3,x,x,x
SMILES,E coli growth-1,AddAB inh,E coli growth-2,phage Ecoli inh,Tat transport,RecBCD conf,Ecoli viability,AddAB counter
Cc1cc(OC(F)F)ccc1NC(=O)Nc1ccc([N+](=O)[O-])cc1,0.54,11,9,13*,-4,5,8,12
Nc1c(Cl)ncnc1N/N=C/c1ccccn1,x,2,-2,30*,x,38*,49*,37*
C[C@@H]1CN([C@@H](C)CO)C(=O)CCCn2cc(nn2)CO[C@H]1CN(C)S(=O)(=O)c1ccc(Oc2ccccc2)nc1,x,x,x,2,x,x,x,x
CC(NC(=O)C1CCCCC1)C(c1cccs1)N1CCOCC1 (configuration not stated),0.75,1,-2,97*,0,2,2,2
COc1ccc(C(=O)Nc2ccc(S(=O)(=O)N3CCOCC3)cc2)cc1,0.65,3,1,12*,x,0,0,-2
COC(=O)C1=NNC(C(=O)OC)C1c1ccccc1 (configuration not stated),x,x,x,3,-10,x,x,x
Cc1nn(-c2ccccc2)nc1C(=O)Nc1ccc2[nH]ncc2c1,0.69,-2,0,-1,-1,x,x,x
C[n+]1ccc(/C=C/c2ccccc2O)c2ccccc21,0.66,1,0,1,-1,x,x,x
CCN(C(=O)C1CCN(c2nc(-c3ccc(OC)cc3)no2)CC1)c1ccccc1,0.72,2,-1,3,10,x,x,x
CNC(=S)Nc1cc(S(=O)(=O)Nc2cc(Cl)ccc2Cl)ccc1N1CCCC1,0.68,1,3,2,3,x,x,x
Nc1nc2ccc(Cl)cc2o1,0.63,x,x,13*,-16,14*,16,37*
COC(=O)c1ccc(NC(=O)Nc2ccc([N+](=O)[O-])cc2)cc1,0.42*,10,9,14*,13,9,11,4
CC1=C(C(=O)OCC2CCCO2)C(c2coc3ccc(Cl)cc3c2=O)C2=C(CCCC2=O)N1 (configuration not stated),0.73,1,1,4,-11,x,x,x
CS(=O)(=O)n1nc(-c2ccc(Cl)cc2)nc1N,0.67,-1,-2,2,4,x,x,x
O=C(NCc1ccccc1)c1sc(=S)n2c1[nH]c(=O)c1ccccc12,0.72,4,-2,15*,-4,-2,-2,-10
Nc1nonc1-n1nnc(C(=O)N/N=C/c2ccoc2)c1CSc1ccccc1,x,0,-1,x,18,x,x,x
NCC[C@H](O)C(=O)N[C@@H]1C[C@H](N)[C@@H](O[C@H]2O[C@H](CN)[C@@H](O)[C@H](O)[C@H]2O)[C@H](O)[C@H]1O[C@H]1O[C@H](CO)[C@@H](O)[C@H](N)[C@H]1O,x,x,x,100*,126*,100*,100*,101*
O=C(CSc1nc2ccc(Cl)cc2[nH]1)Nc1ccc2c(c1)CCC2,x,4,0,4,2,x,x,x
